TbPYK inhibitor = inhibitors of Trypanosoma brucei pyruvate kinase. Q57TT1. Potency, µM (highest dose often 76.8 µM), for the others: top-dose activity, negative = inhibition, hits mostly inhibitors. 0.12% of 410,000 active. AID 624173. TbPYK enzyme, Kinase-Glo Plus ATP luminescence, 45 min; also: potency is read from the fitted curve at half-maximal effect; % is scaled to controls: 0 for no effect and ±100 for the full control effect; nearly all actives have a fitted effect of over 50% in size
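TbPYK + substrate in 50 mM TEA pH 7.2, 100 mM KCl, 10 mM MgCl2, 0.05% BSA, 0.01% Tween-20; cpd pinned; ADP 130 uM final; 45 min RT; Kinase-Glo Plus 10 min; luminescence endpoint.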
RE007 growth inh = less growth of the S. pombe RE007 Vpr strain; 0.21% of 360,000 active; Potency, µM (titrated, usually from 92.2 µM), for the others: at the top dose activity change, negative = less growth, hits mostly inhibitors; S. pombe RE007 Vpr strain, BacTiter-Glo ATP luminescence, 24 h; active = well fitted falling curve with a large enough effect; inconclusive = small, poorly fitted or top-dose-only effect; inactive = no such curve, though single readings can be large or run the other way; also: potency is read from the fitted curve at half-maximal effect; % is scaled to controls: 0 for no effect and ±100 for the full control effect; nearly all actives have a fitted effect of over 50% in size
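Fission yeast RE007 carrying one integrated HIV-1 vpr copy, seeded at OD 0.01 in PMG+AL medium with 23 nL pinned compound. Grown 24 h at 30 degrees; viability read by BacTiter-Glo luminescence after 5 min.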
Giardia FBPA inh = blocks Giardia fructose-bisphosphate aldolase activity. purified Giardia FBPA. A8B2U2. 0.71% of 290,000 active. Potency, µM (top dose mostly 59.6 µM), for inactives: top-dose activity, negative = inhibition, actives largely listed as inhibitors; also: potency is read from the fitted curve at half-maximal effect; % is scaled to controls: 0 for no effect and ±100 for the full control effect; nearly all actives have a fitted effect of over 55% in size
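40 nM FBPA preincubated 10 min at RT with compound (up to 57.5 uM final), then substrate plus GAPDH/TPI/NAD/arsenate coupling and diaphorase/resazurin added. Fluorescence read after 20 min at RT, 525/598 nm.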
Shiga toxin inh = blocks Shiga toxin action in Vero cells; AID 2315; inhibition, % at 38.7 µM; 9.2% of 290,000 active; Vero cells, Shiga toxin protein synthesis inhibition reporter; in the data active = inhibition mostly above about 28%, no sharp cut-off; inactive = mostly below about 43%; also: 0% is about no effect
CHX counter = affects cycloheximide protein synthesis inhibition readout, counter-screen; max response, %; cell reporter, cycloheximide protein synthesis inhibition counterscreen; 12% of 300,000 active; in the data active = max response mostly above about 13%, no sharp cut-off; inactive = mostly below about 14%; also: read at 38.3 µM for the half of the compounds with a filed dose; 0% is about no effect
LmPK inhibitor = inhibitors of Leishmania mexicana pyruvate kinase | Q27686 | purified LmPK, Kinase-Glo ATP luminescence, 1 h | Potency, µM (series often up to 57.5 µM), without a hit: at the highest dose activity change, negative = inhibition, hits mostly inhibitors | 0.37% of 290,000 active; also: potency is read from the fitted curve at half-maximal effect; % is scaled to controls: 0 for no effect and ±100 for the full control effect
Target sequence (Q27686 whole entry, looked up): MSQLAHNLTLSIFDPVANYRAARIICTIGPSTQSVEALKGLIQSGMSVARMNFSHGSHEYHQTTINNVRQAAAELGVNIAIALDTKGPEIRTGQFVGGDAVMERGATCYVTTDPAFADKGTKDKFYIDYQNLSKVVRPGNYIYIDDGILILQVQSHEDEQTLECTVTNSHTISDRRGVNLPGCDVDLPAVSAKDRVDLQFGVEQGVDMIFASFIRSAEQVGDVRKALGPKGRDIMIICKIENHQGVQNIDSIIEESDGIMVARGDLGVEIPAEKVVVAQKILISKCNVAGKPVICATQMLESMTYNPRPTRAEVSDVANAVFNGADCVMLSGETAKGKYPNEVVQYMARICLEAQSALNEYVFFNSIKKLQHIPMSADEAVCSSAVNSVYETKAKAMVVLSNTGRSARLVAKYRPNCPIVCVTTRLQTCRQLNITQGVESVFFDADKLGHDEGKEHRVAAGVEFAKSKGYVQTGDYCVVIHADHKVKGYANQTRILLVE
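Pyruvate kinase activity monitored as ATP production (luciferase luminescence). Conditions: 0.1 nM enzyme, 0.5 mM PEP, 0.1 mM ADP, 1 h, RT; normalized against uninhibited and no-enzyme wells.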
Numbers without * were called inactive; ? = inconclusive; / = no result given; [ ] = remark or other dose. Only a selection was taken, and hits are over-represented in it overall. Unless noted, calls follow the shape of the dose curve; as a rule, active = well fitted curve in the direction sought with a large enough effect; inconclusive = small, poorly fitted or top-dose-only effect, or another doubt; inactive = no such curve, though single readings can be large; an effect the other way counts as inactive or inconclusive.

SMILES	TbPYK inhibitor	RE007 growth inh	Giardia FBPA inh	Shiga toxin inh	CHX counter	LmPK inhibitor
CC1CCC(Nc2nc3c(-c4ccc(Cl)cc4)nnn3c3ccccc23)CC1 (configuration not stated)	1.7%	/	/	/	/	/
O=C(Nc1cccnc1)c1ccc(C(=O)Nc2cccnc2)cc1	1.4%	-0.9%	12.1%	19.1	-3.6	5.1%
COc1ccc(-c2nnc(SCC(=O)Nc3nc4ccccc4s3)n2C)cc1	-0.9%	-10.1%	10.1%	-12.7	1.5	13.1%
COC(=O)N1[C@H]2CC[C@@]3(C)CC(=O)C[C@]1(C)C3c1ccccc12	/	/	0.5%	/	/	/
O=C(CSc1nc2ccccc2[nH]1)N/N=C/c1ccco1	-1.2%	4.7%	-14.0%	62.4*	24.5*	-13.3%
COc1ccc(NC(=O)CSc2nc3ccc(OC)cc3[nH]2)cc1	4.9%	-5.8%	4.6%	1.0	3.6	-4.0%
CCn1c(Cc2cccn2C)nnc1SCC(=O)c1ccc(C)cc1	-7.4%	-22.1%	-3.0%	129.1*	34.9*	1.7%
CCOC(=O)c1sc2nc3c(cc2c1N)COC(C)(CC)C3 (configuration not stated)	/	15.4%[3.69 µM]	-0.9%	32.5	41.3*	-0.1%
COc1ccc(-c2csc(=Nc3ccccc3)n2CCO)cc1	-4.6%	5.8%	-1.6%	41.4*	16.0*	0.5%
CCOC(=O)c1cc2c(nc1N)CC(C)(C)OC2	-8.7%	1.4%	3.8%	15.7	13.5	-4.7%
CCCN=C1N/C(=C\c2ccco2)C(=O)N1c1ccccc1	-4.3%	-19.8%	-10.8%	-16.8	-4.8	-1.5%
Cc1ccc(C(=O)c2cc3ccccc3o2)cc1	-9.0%	?	0.0%	93.0*	55.1*	-6.2%
Cc1ccc2cc(CN(Cc3ccc(F)cc3)Cc3nnnn3C3CCCC3)c(=O)[nH]c2c1	1.7%	-6.8%	?	14.6	12.4*	4.3%
Oc1cccc(C=NCc2ccccc2)c1O	-17.8%	-13.9%	7.06µM*	-5.7	-1.3	-22.9%
COc1cccc(Nc2ncc3nc(CCc4ccccc4)c(=O)n(C)c3n2)c1	/	/	3.3%	/	/	/
O=C(COc1ccccc1Cl)Nc1ccc(Cl)cn1	-0.8%	-2.8%	-2.4%	63.0*	39.1*	-0.7%
Cc1ccc(/C=N/Nc2ncnc3nc[nH]c23)cc1	-2.8%	14.8%	-12.1%	147.1*	38.2*	-26.8%
CC12C=C(/C=C/c3ccc(F)cc3)C(C)(C1)C(c1ccc(F)cc1)CC2=O (configuration not stated)	/	/	2.0%[12.9 µM]	/	/	/
CCOc1ccc2nc(SCC(=O)N(C)C)[nH]c2c1	0.8%	-20.5%	-0.8%	74.5*	70.6*	12.9%
Cc1nnc(SCc2nnc(-c3ccccc3Br)o2)s1	3.7%	19.6%	-0.5%	51.4	23.8*	10.0%
N#CCC(=O)NN	-8.7%	/	/	/	/	/
COc1ccc(C(=O)N2CCC3(CCN(C)CC3)CC2)cc1	0.0%	/	10.1%	/	/	/
CCc1nc2nc(C)cc(Nc3ccc(OC)cc3OC)n2n1	-2.0%	/	/	/	/	/
O=C(COc1ccc2c3c(c(=O)oc2c1)CCC3)N1CCCCC1	-0.5%	5.6%	/	86.1*	25.0*	-4.2%
O=C(Nc1ccc(COc2ccccc2)cc1)Nc1cccc(C(=O)O)c1	-7.6%	-4.2%	-3.8%	19.6	17.2*	-5.1%
COc1ccc(S(=O)(=O)N2CCC(Oc3ccc(-n4cnnn4)cc3)CC2)cc1OC	1.0%	/	/	/	/	/
Cc1ccc(N)c(C)c1	1.2%	10.7%	/	/	/	/
